Bioassay records (PubChem BioAssay)
TDP1 cell noCPT – qHTS for Inhibitors of human tyrosyl-DNA phosphodiesterase 1 (TDP1): qHTS in cells in absence of CPT; Potency, µM (highest dose often 46.2 µM), inactives show at the highest dose activity change, negative = growth inhibition, most hits filed as inhibitors; DT40 Tdp1-/- hTDP1 cells, no CPT, ATP luminescence, 48 h; actives 15% (n = 420,000); AID 686978, 2013; further: potency means the concentration at half of the fitted maximal effect; nearly all actives have a fitted effect of over 55% in size
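Growth of hTDP1-complemented DT40 Tdp1-knockout cells is measured by ATP luminescence after at least 48 hr compound exposure at 37 °C, with DMSO substituting for the 20 nM CPT used in the parallel screen.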
ELG1 DNA repair – blocks ELG1-dependent DNA repair in HEK293T cells; Potency, µM (series often up to 46.1 µM), for inactives: at the top dose activity change, negative = inhibition, most hits filed as inhibitors; HEK293T ELG1-luciferase reporter, luminescence, 16 h; DNA damage induced by 5-fluorouridine; actives 2.3% (n = 330,000); further: potency means the concentration at half of the fitted maximal effect; nearly all actives have a fitted effect of over 55% in size
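Cells (2,000 per well) received 5-fluorouridine plus test compound or DMSO and were incubated 16 hr at 37 °C, 5% CO2. Luciferase activity was read by luminescence 30 min after ONE-Glo addition; signal suppression marked inhibition of damage-induced ELG1 function.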
IL-1B inflam inh – inhibitors of inflammasome signaling (IL-1 beta secretion); activity change, % at 57.5 µM; AID 743279; THP-1 LPS/ATP IL-1B secretion, AlphaLISA, 16 h; hits give low values; actives 4.7% (n = 360,000); in the data active means activity change below about -50%; inconclusive means mostly about -30% to -49%
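Secreted IL-1B measured by AlphaLISA bead assay after 16 h compound exposure of THP-1 cells; compounds (final up to 57.5 uM) added 1 h before LPS (250 ng/mL) and ATP (1.25 mM) stimulation; lower signal means less secretion.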
TDP1 cell CPT – DT40-hTDP1 cell growth loss with CPT | actives 12% (n = 420,000) | Potency, µM (highest dose often 46.2 µM), without a hit: top-dose activity change, negative = growth inhibition, most hits filed as inhibitors | AID 686979 | chicken DT40 Tdp1-/-;hTDP1 cells + 20 nM CPT, ATP luminescence, 48 h; further: potency means the concentration at half of the fitted maximal effect; nearly all actives have a fitted effect of over 55% in size
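Chicken DT40 Tdp1-/- cells stably complemented with human TDP1 were seeded at 400 cells/well in medium containing 20 nM camptothecin, exposed to pin-transferred compounds, and grown at 37 °C for at least 48 hr. Viability was read as ATP luminescence.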
HT1080 IDH1KD tx – HT-1080 IDH1 knockdown cell toxicity (counter line) | HT-1080 IDH1 knockdown viability, ATP luminescence, 48 h | Potency, µM (series often up to 46.1 µM), inactives show at the highest dose activity, negative = toxicity, hits mostly cytotoxic | actives 2% (n = 360,000);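 further: potency means the concentration at half of the fitted maximal effect; 0% = DMSO wells and -100% = cell-free medium wells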
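IDH1KD HT-1080 cells, 750/well, RPMI + 5% FBS; compound pinned after 2 h settling; 48 h, 37 °C; CellTiter-Glo luminescence; % activity normalised to DMSO and no-cell wells; curves fitted, classed by r2 and efficacy.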
HT1080NT lethal – kills 2HG-producing HT-1080-NT fibrosarcoma cells; HT-1080-NT fibrosarcoma viability, CellTiter-Glo ATP luminescence, 48 h; Potency, µM (titrated, usually from 46.1 µM), for inactives: at the highest dose activity, negative = less viability, usual class: cytotoxic; actives 1.6% (n = 360,000);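 further: NT is the 2HG producing partner of a matched IDH1 knockdown line; potency means the concentration at half of the fitted maximal effect; 0% = DMSO-treated cells and -100% = media-only wells without cells; nearly all actives have a fitted effect of over 55% in size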
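Compounds were tested in concentration-response format on HT-1080-NT cells for 48 hours at 37 degrees C. Cell viability came from CellTiter-Glo luminescence; curves were classified by r2, response magnitude and activity.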
* marks the source's active call; other numbers are inactive results; u = inconclusive; x = not tested or not shown; [ ] = remark or other dose. In the library only some 19% were active in any assay of this set; here they are far more common. Unless noted, the call rests on the fitted dose curve; in most records, active means well fitted curve in the direction sought with a large enough effect; inconclusive means small, poorly fitted or top-dose-only effect, or another doubt; inactive means no such curve, though single readings can be large; an effect the other way counts as inactive or inconclusive. Unless noted, on the % scale 0 is the no-effect control and ±100 the full control effect.

SMILES | TDP1 cell noCPT | ELG1 DNA repair | IL-1B inflam inh | TDP1 cell CPT | HT1080 IDH1KD tx | HT1080NT lethal
O=C(NC1CCCCC1)N1CCC(n2c(=O)[nH]c3ccccc32)CC1 | -20.2% | u | -4.1 | u | 2.2% | 14.0%
Cc1cccc(N2C(=O)CSC23C(=O)N(CC(=O)NCc2ccccc2Cl)c2ccccc23)c1 (centres undefined) | 20.6µM* | x | x | u | x | x
CCOC(=O)C1CCCN(c2nc(C)nc3c2oc2ccccc23)C1 (centres undefined) | 20.6µM* | u | 8.5 | 14.6µM* | u | u
Cc1cc(C)c(Cn2c(=O)n(CCC(=O)NCc3ccc4c(c3)OCO4)c(=O)c3ccccc32)c(C)c1 | -1.1% | x | x | 4.8% | x | x
CC(CCC(=O)NN)C1CCC2C3CCC4CC(O)CCC4(C)C3CCC12C (centres undefined) | 25.9µM* | x | 0.0 | 1.3% | -11.0% | -0.7%
COc1ccc(NC(=O)CSC2=Nc3ccccc3C3=NC(CCC(=O)NCCc4ccccc4)C(=O)N23)cc1 (centres undefined) | -20.5% | x | x | -10.2% | x | x
Cc1ccnc(Nc2nc(-c3ccc(O)cc3)cs2)c1 | -27.1% | u | -21.4 | 0.7% | -28.2% | -18.3%
COc1ccc(CCNC(=O)CC(c2ccccc2)c2cc(C)ccc2O)cc1OC (centres undefined) | 13µM* | u | 0.0 | 25.9µM* | -12.7% | -22.1%
C=CCn1c(SCC(C)=O)nc2scc(-c3ccc(C)o3)c2c1=O | u | u | -21.3 | u | u | -22.9%
COc1ccc(/C=N/Nc2cn[nH]c(=O)c2Cl)cc1 | -23.9% | u | -3.9 | -5.0% | 20.2% | 14.2%
O=[N+]([O-])c1ccc(/C=C/c2ccc3cccc([N+](=O)[O-])c3n2)cc1 | u | 9.9% | -2.7 | -23.6% | u | -21.5%
CCN(CC)c1ccc(/C=C/c2nccc3ccccc23)cc1 | 12.6µM* | x | x | u | x | x
COCC(=O)N1CCC2(CC1)CCN(c1ncccn1)CC2 | -7.0% | x | x | 13.4% | x | x
O=C(CCS(=O)(=O)c1ccccc1)Nc1cccc(-c2nc3ccccc3s2)c1 | 18.4µM* | u | 103.2 | u | -29.0% | -12.3%
Cc1[nH]c(C)c2c(=O)n(Cc3ccc(Cl)cc3)ncc12 | 2.4% | u | -9.4 | -1.4% | 10.8% | -2.7%
C=CCC(NCc1ccccc1)c1ccc(OC)cc1 (centres undefined) | 25.9µM* | -5.8% | -11.3 | u | -6.8% | -13.8%
COC(=O)[C@H]1[C@@H]2C[C@H]3c4[nH]c5ccccc5c4CCN3C[C@@H]2CC[C@@H]1O | -15.0% | x | x | 8.9% | x | x
CCN1CC(CN(C)Cc2nc(-c3ccc(C(F)(F)F)cc3)no2)CC1=O (centres undefined) | 18.4µM* | u | -7.8 | u | -23.7% | u
C=CCNC(=S)NNC(=O)Cn1c(-c2ccccc2)cc(=O)n2ncnc12 | -1.0% | 4.3% | 6.4 | -7.1% | 9.5% | 10.6%
Cc1ccc(S(=O)(=O)Nc2cc3c(cc2Cl)n(C)c(=O)c(=O)n3C)cc1 | -24.3% | x | x | -2.1% | x | x
CCOC(=O)C1(CCCc2ccccc2)CCN(C(=O)CCN2CCCCC2=O)CC1 | 16.4µM* | -17.3% | -5.0 | u | -0.9% | 7.1%
CCC(=O)N1CCc2cc(CNS(=O)(=O)c3c(C)cc(C)cc3C)ccc21 | 20.6µM* | x | x | u | x | x
CCC1(C2CCN(C(=O)c3ccc(C)c(C)c3)CC2)NC(=O)N(CCc2scnc2C)C1=O (centres undefined) | -22.6% | x | x | -4.5%[9.04 µM] | x | x
CCc1ccc(CNC(=O)Cc2c(C(=O)O)c(C)cn2C)cc1 | -8.8% | x | x | 6.3% | x | x
COc1ccccc1NS(=O)(=O)c1cc(NC(=O)c2cnccn2)ccc1N1CCOCC1 | 0.0% | u | 4.7 | -17.0% | -9.0% | 3.0%
SMILES | TDP1 cell noCPT | ELG1 DNA repair | IL-1B inflam inh | TDP1 cell CPT | HT1080 IDH1KD tx | HT1080NT lethal
COc1ccc(C2=NOC(Cn3nc(C(=O)NCc4cccs4)cc3-c3ccccc3)C2)cc1 (centres undefined) | u | u | -15.3 | u | 0.4% | -1.3%
COc1ccc2c(c1)c1c(c(=O)n(Cc3ccccc3)c(=O)n1CC(=O)Nc1c(C)cccc1C)n2C | -0.6% | x | x | 0.5% | x | x
CC1CCCCC1NC(=O)c1cc(Cl)nc2ccccc12 (centres undefined) | u | x | 22.4 | -19.1% | -0.2% | -0.1%
NS(=O)(=O)c1ccc(NC(=O)COC(=O)c2cnc(Cl)c(Cl)c2)cc1 | -18.6% | 17.4% | -75.0* | -8.8% | -2.9% | 3.5%
COc1cccc2c1OC[C@@H](CO)[C@H]2N(C)C(=O)Nc1ccccc1 | -0.3% | -2.0% | 17.8 | -5.1% | 6.4% | 12.9%
COc1cc(/C=C2/C(=O)c3cccc([N+](=O)[O-])c3C2=O)c(Br)cc1O | 5.17µM* | u | 32.5 | 6.51µM* | 18.4µM* | u
COc1ccccc1NC(=O)C(C)OC(=O)CCC1CCCCC1 (centres undefined) | u | 3.5% | 4.9 | -0.1% | -1.1% | 5.9%
CCOCCn1ccc2c(OCC(=O)Nc3ccc(C(N)=O)cc3)cccc2c1=O | 14.6µM* | x | x | u | x | x
COc1ccc(NC(=O)C2Cc3c(-c4ccco4)ccnc3O2)cc1OC (centres undefined) | u | x | -2.2 | 23.1µM* | -22.8% | -4.2%
Cc1cccc(N(C)S(=O)(=O)c2c(C(=O)N3CCCCCC3)c(C)n(C)c2C)c1 | 20.6µM* | x | x | 16.4µM* | x | x
O=c1c2c(n3nnnc3n1Cc1ccccc1)-c1ccccc1CC21CCCC1 | u | -4.6% | 14.2 | -29.3% | 6.2% | 7.8%
N=c1n(CCO)c2ccccc2n1CCOc1ccc(Cl)cc1Cl | 5.8µM* | 1.9% | -102.0* | 6.51µM* | u | 20.6µM*
COc1ccc(CCNc2cc(C)nc3c(-c4ccccc4)c(C)nn23)cc1OC | 16.4µM* | 20.6µM* | 4.7 | u | -1.1% | -1.2%
COc1ccc(-c2cc(C(F)(F)F)c(C#N)c(SCC(=O)Nc3ccccc3F)n2)cc1 | -16.4% | x | x | 1.0% | x | x
Cc1nn(-c2ccccc2)c(C)c1C(=O)OCC(=O)Nc1ccccc1F | -18.3% | u | -14.6 | u | u | -21.7%[9.24 µM]
Cc1ccsc1CN(C)CC(=O)N(C)CC(=O)Nc1c(Cl)cccc1Cl | -24.2% | x | -4.7 | 4.8% | 5.2% | 1.1%
CCCNC(=O)c1ccc2c(c1)N=C(CCC)c1ccccc1S2 | 0.731µM* | x | x | 1.16µM* | x | x
